Experimental data as given in PubChem BioAssay (NCI).
This is part of a sample that, as a whole, favours compounds with a hit. Of some 83,000 tested, about 20% had one in any assay.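 48-hour exposure, single concentration, 96-well plates; percent growth endpoint where 0 means no net growth. Active: below 10.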 Activity calls are given as the source filed them.

Experiments:
Assay in all cases: NCI-60 one-dose screen, 48 h (100 = growth as untreated, 0 = no growth, -100 = all killed)
DU-145 prostate = settings: 10 µM unless noted
K-562 leukemia = settings: 10 µM unless noted
MALME-3M melanoma = settings: 10 µM unless noted
RXF 393 renal = settings: 10 µM unless noted
SF-268 CNS = settings: 10 µM unless noted
SF-295 CNS = settings: 10 µM unless noted
SF-539 CNS = settings: 10 µM unless noted
UACC-257 melanoma = settings: 10 µM unless noted
M14 melanoma = settings: 10 µM unless noted
HCT-15 colon = settings: 10 µM unless noted
HT29 colon = settings: 10 µM unless noted
SNB-75 CNS = settings: 10 µM unless noted
SNB-19 CNS = settings: 10 µM unless noted
U251 CNS = settings: 10 µM unless noted
PC-3 prostate = settings: 10 µM unless noted
SK-MEL-5 melanoma = settings: 10 µM unless noted
UACC-62 melanoma = settings: 10 µM unless noted
SK-MEL-28 melanoma = settings: 10 µM unless noted
MDA-MB-231 breast = settings: 10 µM unless noted
LOX IMVI melanoma = settings: 10 µM

Measured: growth

CC(C)N=C(N)/N=C(\N)Nc1ccc2ccc3ccccc3c2c1
active: DU-145 prostate -89.5% | K-562 leukemia -42.3% | MALME-3M melanoma -89.6% | RXF 393 renal -89.7% | SF-268 CNS -64.7% | SF-295 CNS -89.1% | SF-539 CNS -98.9% | UACC-257 melanoma -79.1% | M14 melanoma -76.8% | HCT-15 colon -91.5% | HT29 colon -84.4% | SNB-75 CNS -20.7% | SNB-19 CNS -92.6% | U251 CNS -67.9% | PC-3 prostate -7.75% | SK-MEL-5 melanoma -98.1% | UACC-62 melanoma -75.6% | SK-MEL-28 melanoma -78.2%

CCCCC(CCc1ccc([N+](=O)[O-])cc1)(C(C)=O)C(=O)OCC (stereo not drawn)
inactive: DU-145 prostate 102% | K-562 leukemia 99.7% | MDA-MB-231 breast 98.2% | RXF 393 renal 85.8% | SF-268 CNS 95.9% | SF-295 CNS 99.2% | SF-539 CNS 94.7% | UACC-257 melanoma 99.1% | M14 melanoma 96.7% | HCT-15 colon 94.7% | HT29 colon 94.2% | SNB-75 CNS 85.1% | SNB-19 CNS 108% | U251 CNS 95.3% | PC-3 prostate 81.2% | SK-MEL-5 melanoma 93.2% | UACC-62 melanoma 97.5% | LOX IMVI melanoma 95.8% | SK-MEL-28 melanoma 100%

OC(Cc1cc(CC(O)(C(F)(F)F)C(F)(F)F)nc(CC(O)(C(F)(F)F)C(F)(F)F)c1)(C(F)(F)F)C(F)(F)F
active: K-562 leukemia 9.94% | MDA-MB-231 breast -45.6% | RXF 393 renal -17.2% | SF-295 CNS -8.82% | SF-539 CNS -1.21% | UACC-257 melanoma -28.3% | HCT-15 colon 9.46% | HT29 colon -12.1% | SNB-75 CNS -8.76% | U251 CNS -60.2% | PC-3 prostate 4.38% | SK-MEL-5 melanoma -83.3% | UACC-62 melanoma -10.6% | LOX IMVI melanoma 0.881%
inactive: DU-145 prostate 24.9% | SF-268 CNS 12.9% | M14 melanoma 13.7% | SNB-19 CNS 16% | SK-MEL-28 melanoma 26.5%

COc1cc(/C=C2\SC(=S)N(/C=C/c3nc4ccccc4[nH]c3=O)C2=O)cc(OC)c1OC
inactive: DU-145 prostate 97.7% | K-562 leukemia 88.1% | MDA-MB-231 breast 80.1% | RXF 393 renal 77.7% | SF-268 CNS 77.5% | SF-295 CNS 88.4% | SF-539 CNS 95.2% | UACC-257 melanoma 79.2% | M14 melanoma 75.4% | HCT-15 colon 91.7% | HT29 colon 90.6% | SNB-75 CNS 66.9% | SNB-19 CNS 97.5% | U251 CNS 81.8% | PC-3 prostate 95.2% | SK-MEL-5 melanoma 82.7% | UACC-62 melanoma 81.9% | LOX IMVI melanoma 56.7% | SK-MEL-28 melanoma 90.5%

CN(C)CC(C)(CN(C)C)C(=O)/C=C/c1c(Cl)cccc1Cl
inactive: DU-145 prostate 36.4% | SF-295 CNS 78.2% | UACC-257 melanoma 52.5% | HT29 colon 12.2% | SNB-75 CNS 64.5% | U251 CNS 40.4% | PC-3 prostate 46.2% | SK-MEL-5 melanoma 56.3% | UACC-62 melanoma 20.1%
active: K-562 leukemia -8.43% | MALME-3M melanoma -67.2% | RXF 393 renal -80.8% | SF-539 CNS -2.86% | HCT-15 colon -65.6% | LOX IMVI melanoma -100% | SK-MEL-28 melanoma 4.32%

CC(=O)Nc1ccc(C(=O)CCl)cc1
active: K-562 leukemia 1.75% | MALME-3M melanoma -53.9% | HCT-15 colon 6.54% | HT29 colon 8.26% | LOX IMVI melanoma -53.6%
inactive: DU-145 prostate 66% | RXF 393 renal 83.2% | SF-268 CNS 81.2% | SF-295 CNS 102% | SF-539 CNS 56.1% | UACC-257 melanoma 86% | SNB-75 CNS 84.3% | SNB-19 CNS 82.5% | U251 CNS 86.3% | PC-3 prostate 92.9% | SK-MEL-5 melanoma 107% | UACC-62 melanoma 81.3% | SK-MEL-28 melanoma 69.6%

CCCCCCCCCCCC[n+]1ccc2ccccc2c1
active: DU-145 prostate 8.38% | K-562 leukemia -18.4% | MDA-MB-231 breast -18% | RXF 393 renal -6.08% | SF-268 CNS -72.7% | SF-295 CNS -40.3% | SF-539 CNS -47.8% | UACC-257 melanoma -39.2% | M14 melanoma -84.2% | HT29 colon 0.914% | SNB-75 CNS -21% | SNB-19 CNS -19.8% | U251 CNS -53.5% | PC-3 prostate -34.1% | SK-MEL-5 melanoma -93.7% | UACC-62 melanoma -62.1% | LOX IMVI melanoma -75% | SK-MEL-28 melanoma -28.6%
inactive: HCT-15 colon 25%

N#C/C(=N\Nc1ccc(Cl)cc1)C(=O)C1CC1
active: UACC-257 melanoma 3.99% | SK-MEL-5 melanoma 0.976%
inactive: DU-145 prostate 74.4% | K-562 leukemia 63.2% | MALME-3M melanoma 31.1% | RXF 393 renal 84.9% | SF-295 CNS 40.9% | SF-539 CNS 59.7% | M14 melanoma 52.2% | HCT-15 colon 53.9% | HT29 colon 67.6% | SNB-75 CNS 56.5% | U251 CNS 40.5% | PC-3 prostate 54.3% | UACC-62 melanoma 32.1% | LOX IMVI melanoma 67.2% | SK-MEL-28 melanoma 53.9%

O=C(Cc1nc2cc(Cl)c(Cl)cc2nc1CC(=O)c1cccnc1)c1cccnc1
inactive: DU-145 prostate 93.5% | K-562 leukemia 49.6% | MALME-3M melanoma 65.5% | RXF 393 renal 87.9% | SF-268 CNS 82.2% | SF-295 CNS 94.1% | SF-539 CNS 78.7% | UACC-257 melanoma 95.7% | M14 melanoma 76.5% | HCT-15 colon 57.2% | HT29 colon 71.6% | SNB-75 CNS 88.4% | U251 CNS 89.3% | PC-3 prostate 70.2% | SK-MEL-5 melanoma 81.7% | UACC-62 melanoma 71.4% | LOX IMVI melanoma 65.4% | SK-MEL-28 melanoma 87.1%
